These results are taken from PubChem BioAssay (Tox21).

Results filed as inconclusive are left out. Calls of active or inactive are those of the source. Unless noted, calls come from the whole dose curve; as a rule, active = well fitted curve in the direction sought with a large enough effect in the repeat runs; inconclusive = weak or mixed curves; inactive = no such curve, though single readings can be large; an effect the other way counts as inactive or inconclusive.

The target in test [1] is Progesterone receptor (Homo sapiens) (UniProt P06401). As to the kind of experiment: qHTS assay to identify small molecule antagonists of the progesterone receptor (PR) signaling pathway (AID 1346795; active = well fitted inhibition curve with a large enough effect in the signal ratio in the repeat runs, not every such curve was filed as active; the % refers to the signal ratio; note: potency is the fitted concentration of half-maximal effect). The method in brief:
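Fluorescence intensity measured 2 hr after adding beta-lactamase FRET substrate to PR-UAS-bla HEK293T cells that had been co-treated 16 hr with compound and 1 nM R5020 (final concentration) in 2% charcoal-stripped FBS.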
In general terms: Quantitative high-throughput screening tests each substance at several concentrations.

A short description of test [2]: qHTS assay to identify small molecule antagonists of the progesterone receptor (PR) signaling pathway - cell viability counter screen (AID 1346798). Note: nearly all actives have a fitted effect of over 50% in size. Note: potency is the fitted concentration of half-maximal effect. The method in brief: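 CellTiter-Glo luminescence; PR-UAS-bla HEK293T, 3,000 cells/well; compound + R5020, 16 hr, 37C/5% CO2; 30 min RT before read.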
Test [3] can be described thus: qHTS assay to identify small molecule agonists of the progesterone receptor (PR) signaling pathway - cell viability counter screen (AID 1346799; calls by dose curve; note: nearly all actives have a fitted effect of over 45% in size). Summed up: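 In parallel with the beta-lactamase readout, cytotoxicity toward PR-UAS-bla HEK293T cells was measured by CellTiter-Glo luminescence following 16 hr compound incubation in 2% charcoal-stripped FBS medium.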
Test [4] is described as follows: qHTS assay to identify small molecule agonists of the TGF-beta/Smad signaling pathway - cell viability counter screen (AID 1346829). Note: top concentration of the series differs between compounds; nearly all actives have a fitted effect of over 45% in size. Summed up:
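Tox21 qHTS format: SBE-bla HEK 293T cells treated with DMSO-dissolved compounds for 5 hr; CellTiter-Glo luminescence after 30 min at room temperature.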

Test [5] concerns the target Thyrotropin-releasing hormone receptor (Homo sapiens) (UniProt P34981). Kind of test: qHTS assay to identify small molecule agonists of the thyrotropin-releasing hormone receptor (TRHR) signaling pathway (AID 1346891; calls by dose curve;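 note: HEK293 cells expressing TRHR with calcium dye readout; series mostly up to about 58 µM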). Summed up: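 Compounds were tested as agonists at 15 concentrations, in triplicate, on TRHR-Hek293 cells; calcium-sensitive dye fluorescence was recorded for 3 min following addition.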

The nature of test [6]: Human pregnane X receptor (PXR) small molecule agonists, qHTS cell viability counter screen (AID 1346977). Note: nearly all actives have a fitted effect of over 50% in size. Note: potency is the fitted concentration of half-maximal effect. The method in brief:
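Viability counter screen: CellTiter-Fluor signal in PXR-Luc HepG2 cells, 24hr compound exposure, 37C, 5% CO2.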

A short description of test [7]: qHTS assay to identify small molecule agonists of the TGF-beta/Smad signaling pathway (AID 1346859; active = well fitted activation curve with a large enough effect in the signal ratio in the repeat runs, not every such curve was filed as active; the % refers to the signal ratio; note: series mostly up to about 77 µM). The method in brief: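 After overnight seeding, SBE-bla HEK 293T cells are dosed with compounds in DMSO and kept 5 hr at 37 C, 5% CO2. LiveBLAzer-type FRET substrate is then applied for 2 hr at room temperature.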
A short description of test [8]: qHTS assay to identify small molecule antagonists of the TGF-beta/Smad signaling pathway - cell viability counter screen (AID 1346824). Note: nearly all actives have a fitted effect of over 50% in size. Note: potency is the fitted concentration of half-maximal effect. The method in brief: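 SBE-bla HEK 293T cells were plated overnight at 37 C, then given compounds in DMSO plus TGF-beta1 (added as 0.25 ng/mL solution) for 5 hr. After the bla read, CellTiter-Glo was added to the same wells and luminescence read after 30 min at room temperature.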

Test [9] has as its target Thyrotropin-releasing hormone receptor (Homo sapiens) (UniProt P34981). Kind of test: qHTS assay to identify small molecule antagonists of the thyrotropin-releasing hormone receptor (TRHR) signaling pathway (AID 1346877; active = well fitted inhibition curve with a large enough effect in the repeat runs, not every such curve was filed as active; note: series mostly up to about 51 µM). The method in brief: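 Intracellular calcium fluorescence, read kinetically every second over 3 min, reports TRH-evoked signalling in HEK293 cells carrying TRHR. Test compounds were added 5 min ahead of a 1 nM TRH challenge.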

Progesterone receptor (Homo sapiens), sequence (P06401 whole entry, looked up): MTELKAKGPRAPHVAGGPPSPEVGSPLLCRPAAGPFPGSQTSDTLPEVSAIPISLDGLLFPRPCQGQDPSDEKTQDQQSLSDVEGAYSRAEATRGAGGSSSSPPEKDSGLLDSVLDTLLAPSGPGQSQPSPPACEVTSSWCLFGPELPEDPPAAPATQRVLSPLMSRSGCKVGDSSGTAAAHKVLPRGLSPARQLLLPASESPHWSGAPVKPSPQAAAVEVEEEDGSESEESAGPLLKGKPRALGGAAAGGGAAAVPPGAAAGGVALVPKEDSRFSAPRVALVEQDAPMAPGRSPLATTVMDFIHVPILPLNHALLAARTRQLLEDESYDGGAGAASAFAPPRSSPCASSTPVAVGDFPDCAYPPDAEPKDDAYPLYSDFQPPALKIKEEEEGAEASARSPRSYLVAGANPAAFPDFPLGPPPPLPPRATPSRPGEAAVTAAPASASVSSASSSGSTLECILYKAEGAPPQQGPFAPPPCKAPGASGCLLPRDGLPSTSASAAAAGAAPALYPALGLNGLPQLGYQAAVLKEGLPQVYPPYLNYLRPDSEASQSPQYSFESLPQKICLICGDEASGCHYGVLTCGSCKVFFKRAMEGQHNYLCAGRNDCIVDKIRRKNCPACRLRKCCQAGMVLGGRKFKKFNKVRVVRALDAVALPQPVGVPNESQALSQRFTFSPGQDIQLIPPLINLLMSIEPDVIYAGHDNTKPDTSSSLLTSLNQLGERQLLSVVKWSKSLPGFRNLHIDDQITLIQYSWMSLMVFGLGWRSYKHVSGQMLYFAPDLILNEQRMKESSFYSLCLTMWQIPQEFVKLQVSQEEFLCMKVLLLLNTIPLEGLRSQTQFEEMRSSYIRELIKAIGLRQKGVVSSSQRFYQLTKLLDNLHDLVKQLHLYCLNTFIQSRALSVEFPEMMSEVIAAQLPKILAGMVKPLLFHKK
Thyrotropin-releasing hormone receptor (Homo sapiens), sequence (P34981 whole entry, looked up): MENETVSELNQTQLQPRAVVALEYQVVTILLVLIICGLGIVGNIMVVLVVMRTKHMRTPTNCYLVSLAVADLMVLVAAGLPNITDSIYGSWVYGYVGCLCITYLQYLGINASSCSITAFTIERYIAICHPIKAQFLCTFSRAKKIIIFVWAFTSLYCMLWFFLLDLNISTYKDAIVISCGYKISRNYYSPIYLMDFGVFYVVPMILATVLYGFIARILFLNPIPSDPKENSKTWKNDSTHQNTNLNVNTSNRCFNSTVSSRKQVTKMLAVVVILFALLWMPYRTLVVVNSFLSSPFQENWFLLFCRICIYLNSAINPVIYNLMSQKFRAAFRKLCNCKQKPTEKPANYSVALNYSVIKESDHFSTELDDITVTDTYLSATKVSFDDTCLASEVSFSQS

Regarding `CCS(=O)(=O)C(C)(C)S(=O)(=O)CC`, the Potency result in [1], in [2], in [3] and in test [6] was “inactive” throughout. In addition, the call in test [4] and in test [5] was inactive.

Take `CN1C(=S)CN=C(c2ccccc2)c2cc(Cl)ccc21`: the Potency in test [1] is 21.1 µM (active). The call in test [4], in test [7] and in test [5] was inactive. Also, the Potency result in test [6] is “inactive”.

With `CCOC(=O)NC(=S)Nc1ccccc1NC(=S)NC(=O)OCC`, the Potency entry in [3], in test [8] and in [6] was “inactive” throughout. Moreover, the result in [4], in test [7] and in [5] was inactive.

Regarding `Fc1ccc(C2(Cn3cncn3)OC2c2ccccc2Cl)cc1` (stereo unspecified), in test [2], the Potency result was “inactive”. Besides, the result in test [4], in [7], in test [9] and in [5] was inactive.

In the case of `CC1CCCCC1NC(=O)Nc1ccccc1` (stereo unspecified), the Potency result in [2], in test [3], in [8] and in [6] was “inactive” in each case. In addition, the molecule was classed as inactive in test [4], in test [7], in test [9] and in test [5].

Regarding `CC(C)(C)C(=O)C(Oc1ccc(Cl)cc1)n1cncn1` (stereo unspecified), the Potency result in test [8] and in [6] was “inactive” in each case. Also, the result in test [4], in test [7], in test [9] and in test [5] was inactive.

On to `O=[N+]([O-])c1ccc2c3c(cccc13)CC2`, for which the Potency in [1] was 24.3 µM (active). The Potency entry in [2], in [3] and in test [6] was “inactive” throughout. The outcome in [4], in test [7], in [9] and in [5] was inactive.

As to `CC(C)[N+](=O)[O-]`, the Potency result in test [1], in [2], in test [3] and in [6] was “inactive” throughout. Further, the result in test [4], in [7] and in test [5] was inactive.

`O=C1CN2CCOC2(c2ccccc2Cl)c2cc(Cl)ccc2N1` (stereo unspecified): the Potency result in test [2], in [3], in test [8] and in test [6] was “inactive” throughout. For the same molecule, the call in test [4] and in test [7] was inactive.

On to `CCOC(=O)/C=C(C)/C=C/C[C@@H](C)CCCC(C)C`, for which the Potency result in test [2], in test [3], in [8] and in [6] was “inactive” each time. Further, the molecule was called inactive in test [4], in [7] and in [5].

With `N#CC(Cl)(Cl)Cl`, the Potency entry in test [2], in test [3] and in [6] was “inactive” each time. For the same molecule, the result in [4] and in test [7] was inactive.

`BrCCCCCCBr`: the Potency result in [1], in test [3], in [8] and in [6] was “inactive” throughout. Also, the molecule was called inactive in [4], in test [7] and in test [5].

For the molecule `COP(=S)(OC)Oc1c(Cl)cc(C)cc1Cl`, the Potency in test [1] was 27.3 µM (active). In addition, the Potency result in test [8] and in test [6] was “inactive” in each case. For the same molecule, the result in test [4], in test [7], in test [9] and in [5] was inactive.

As to `C=CCC1=C(C)[C@@H](OC(=O)[C@@H]2[C@@H](C=C(C)C)C2(C)C)CC1=O`, the Potency was 27.3 µM (active) in test [1], 49 µM (active) in test [8] and 61.1 µM (active) in [6]. Moreover, the molecule was called inactive in test [9] and in test [5].

Regarding `Cc1nnc2n1-c1sc(CCC(=O)N3CCOCC3)cc1C(c1ccccc1Cl)=NC2`, the Potency entry in test [1], in [2], in test [3], in test [8] and in test [6] was “inactive” in each case. Also, the result in test [4] was inactive.

For the molecule `CCNc1nc(NC(C)C)nc(OC)n1`, the Potency result in test [2], in [3], in test [8] and in [6] was “inactive” in each case. Besides, the outcome in test [4], in test [7], in [9] and in [5] was inactive.

`CC(C=O)Cc1ccc2c(c1)OCO2` (stereo unspecified): the Potency result in [1], in [2], in [3], in [8] and in test [6] was “inactive” in each case. Moreover, the molecule was called inactive in test [4] and in test [7].

With `Cc1cc(C)nc(Nc2ccccc2)n1`, the Potency result in test [2], in test [3], in [8] and in test [6] was “inactive” throughout. The molecule was called inactive in [4], in [7], in test [9] and in [5].

In the case of `C[C@]1(O)CC[C@H]2[C@@H]3CCC4=CC(=O)CC[C@]4(C)[C@@]3(F)[C@@H](O)C[C@@]21C`, the Potency entry in [2] and in test [6] was “inactive” in each case. For the same molecule, the molecule was classed as inactive in test [4] and in test [7].

As to `CC1(C)COP(Oc2ccccc2)OC1`, the Potency entry in [2], in test [3] and in test [8] was “inactive” throughout. The result in [4], in [7], in [9] and in test [5] was inactive.

On to `CN/C(=N\[N+](=O)[O-])NCC1CCOC1` (stereo unspecified), for which the Potency entry in test [2], in test [3], in [8] and in test [6] was “inactive” in each case. The outcome in [4], in test [7], in test [9] and in test [5] was inactive.

Consider `O=C1OC(CCN2CCCCC2)OC1(c1ccccc1)c1ccccc1` (stereo unspecified), for which the Potency entry in [2], in [8] and in [6] was “inactive” each time. Besides, the outcome in test [4], in test [7], in [9] and in [5] was inactive.

Regarding `N#CC(CCc1ccc(Cl)cc1)(Cn1cncn1)c1ccccc1` (stereo unspecified), the Potency is 30.6 µM (active) in test [2], 54.9 µM (active) in test [8] and 61.1 µM (active) in test [6].

On to `Cc1ncc(CNC(=O)N(CCCl)N=O)c(N)n1`, for which the Potency result in [1], in test [3] and in test [6] was “inactive” throughout. Further, the molecule was classed as inactive in test [4], in test [7], in [9] and in test [5].

On to `COc1ccc2c(c1OC)CN1CCc3cc4c(cc3C1C2)OCO4` (stereo unspecified), for which the Potency entry in [2], in [3], in test [8] and in test [6] was “inactive” in each case. The molecule was classed as inactive in test [4], in test [7], in test [9] and in [5].

For `C#C[C@]1(O)C=C[C@H]2[C@@H]3CCC4=CC(=O)CC[C@@H]4[C@H]3CC[C@@]21CC`, the Potency entry in test [1], in [8] and in test [6] was “inactive” each time. The call in test [4], in [7] and in test [5] was inactive.

Consider `O=[N+]([O-])c1cccc2c([N+](=O)[O-])cccc12`, for which the Potency result in [1] and in test [6] was “inactive” in each case. Further, the call in test [4], in test [7], in test [9] and in [5] was inactive.

Regarding `CS(=O)(=O)c1cc(C(F)(F)F)ccc1C(=O)c1cnoc1C1CC1`, the Potency entry in test [1], in test [3], in [8] and in test [6] was “inactive” each time. The molecule was called inactive in test [4] and in test [7].

In the case of `CCOP(=S)(OCC)Oc1nc(Cl)n(C(C)C)n1`, the Potency result in test [1], in test [2], in test [8] and in test [6] was “inactive” in each case. In addition, the molecule was called inactive in test [4], in test [7] and in [5].
